# Test results as given in PubChem BioAssay (NCI).
# Compounds without any hit were thinned out: in the full panel of roughly 79,000, 15% have a hit. Values without a mark were called inactive. The source made the active and inactive calls. Rule as the data show it: active = growth inhibition above about 70%; inactive = the rest.
# Tests used:
# [1] = NCI Yeast Anticancer Drug Screen. Data for the rad52 strain (AID 147);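 also: 0% = growth of vehicle-treated control cultures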; settings: S. cerevisiae rad52 mutant growth inhibition, hits give high values
# Outline: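 The repair-mutant yeast strain was incubated with compounds, then growth was read and inhibition derived relative to vehicle.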
# [2] = NCI Yeast Anticancer Drug Screen. Data for the wt1 strain (AID 149);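 also: 0% = growth of vehicle-treated wt1 cultures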; settings: S. cerevisiae wt1 strain (SPY 50644) growth inhibition, hits give high values
# Outline: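 Measured: growth of wt1 yeast under compound versus vehicle treatment, reported as inhibition.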
# [3] = NCI Yeast Anticancer Drug Screen. Data for the rad50EPP+ strain (AID 151);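 also: 0% = growth of vehicle-treated control cultures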; settings: S. cerevisiae rad50 mutant strain, hits give high values
# Outline: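 Vehicle-normalised growth inhibition; rad50EPP+ yeast strain, altered in DNA damage repair, compound-treated.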
# [4] = NCI Yeast Anticancer Drug Screen. Data for the mgt1 strain (AID 153); settings: S. cerevisiae mgt1 mutant growth inhibition, hits give high values
# Outline: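 Vehicle-normalized growth inhibition is determined in mgt1 yeast, a strain selected for a defined alteration in DNA repair or cell cycle control.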
# [5] = NCI Yeast Anticancer Drug Screen. Data for the rad50 strain (AID 155);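 also: 0% = growth of vehicle-only cultures of the same strain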; settings: S. cerevisiae rad50 strain growth inhibition, hits give high values
# Outline: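 Growth of the mutant yeast was measured after compound exposure and referenced to vehicle-treated cultures.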
# [6] = NCI Yeast Anticancer Drug Screen. Data for the mec2-1 strain (AID 157); settings: S. cerevisiae mec2-1 strain, hits give high values
# Outline: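 Mutant yeast (mec2-1) grown with compound; growth inhibition relative to vehicle control reported.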
# [7] = NCI Yeast Anticancer Drug Screen. Data for the rad14 strain (AID 159);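 also: 0% = growth of vehicle-treated control cultures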; settings: S. cerevisiae rad14 strain growth inhibition, hits give high values
# Outline: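 Here, inhibition of yeast growth was measured after compound exposure, using a strain with a genetic defect in DNA damage repair and vehicle-treated cultures as the reference.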
# [8] = NCI Yeast Anticancer Drug Screen. Data for the sgs1 mgt1 strain (AID 161);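 also: 0% = growth of cultures given vehicle only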; settings: S. cerevisiae sgs1 mgt1 strain, hits give high values
# Outline: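 Growth of a repair-deficient yeast mutant was monitored after compound treatment and expressed as inhibition relative to vehicle-treated cultures.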
# [9] = NCI Yeast Anticancer Drug Screen. Data for the CLN2oe strain (AID 163);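 also: 0% = growth of vehicle-only control cultures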; settings: S. cerevisiae CLN2oe strain, hits give high values
# Outline: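 Compounds are applied to yeast harbouring a defined cell-cycle control change; reduced growth compared with vehicle-treated controls gives the value.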
# [10] = NCI Yeast Anticancer Drug Screen. Data for the cln2 rad14 strain (AID 165);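 also: 0% = growth equal to vehicle treated cultures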; settings: S. cerevisiae cln2 rad14 strain, hits give high values
# Outline: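 Readout is yeast growth inhibition versus vehicle-treated controls, using a strain with cln2 and rad14 alterations exposed to compound.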
# [11] = NCI Yeast Anticancer Drug Screen. Data for the bub3 strain (AID 167); settings: S. cerevisiae bub3 mutant strain, hits give high values
# Outline: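 Whole-cell yeast assay. The mutant strain was incubated with compounds, and growth inhibition was determined by comparison with vehicle-treated cells.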
# [12] = NCI Yeast Anticancer Drug Screen. Data for the wt2 strain (AID 169);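 also: 0% = growth of vehicle-treated yeast cultures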; settings: S. cerevisiae wt2 strain growth inhibition, hits give high values
# Outline: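 Against vehicle-treated controls, the growth of yeast exposed to each compound was compared, and the inhibition was recorded.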
# [13] = NCI Yeast Anticancer Drug Screen. Data for the sgs1 strain (AID 173);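 also: 0% = growth of vehicle-only control cultures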; settings: S. cerevisiae sgs1 mutant, hits give high values
# Outline: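 Each compound was added to cultures of the altered yeast strain. Growth was recorded, and inhibition was derived by comparison with vehicle controls.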
# [14] = NCI Yeast Anticancer Drug Screen. Data for the mlh1 rad18 strain (AID 175); settings: S. cerevisiae mlh1 rad18 strain growth inhibition, hits give high values
# Outline: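 Genetically defined yeast (DNA repair-deficient) exposed to compounds; growth inhibition determined relative to vehicle.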
# [15] = NCI Yeast Anticancer Drug Screen. Data for the rad18 strain (AID 177); settings: S. cerevisiae rad18 mutant growth inhibition, hits give high values
# Outline: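 Vehicle-treated cultures served as the baseline for scoring compound-induced growth inhibition in DNA-repair-mutant yeast.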
# [16] = NCI Yeast Anticancer Drug Screen. Data for the mlh1 strain (AID 171);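 also: 0% = growth of vehicle-treated control cultures of the same strain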; settings: S. cerevisiae mlh1 strain growth inhibition, hits give high values
# Outline: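 Measured: yeast growth. Reference: vehicle-treated controls. Organism: strain with a defined alteration affecting DNA damage repair or cell cycle control, treated with compound.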
# [17] = at 5.0 µM (retest, dose inferred, filed as 0.5)
# [18] = at 50.0 µM (retest, dose inferred, filed as 5.0)
smiles,measurement,setting,value
OC(c1ccc(Br)cc1)C(Cl)(Cl)Cl (stereo unspecified),growth inhibition,[1]; at 1.2 µM,-5%
same,growth inhibition,[1]; at 3.7 µM,-1%
same,growth inhibition,[1]; at 11.0 µM,5%
same,growth inhibition,[1]; at 33.0 µM,87% (active)
same,growth inhibition,[1]; at 100.0 µM,98% (active)
same,growth inhibition,[2]; at 1.2 µM,-13%
same,growth inhibition,[2]; at 3.7 µM,-11%
same,growth inhibition,[2]; at 11.0 µM,-1%
same,growth inhibition,[2]; at 33.0 µM,89% (active)
same,growth inhibition,[2]; at 100.0 µM,99% (active)
same,growth inhibition,[3]; at 1.2 µM,4%
same,growth inhibition,[3]; at 3.7 µM,3%
same,growth inhibition,[3]; at 11.0 µM,4%
same,growth inhibition,[3]; at 33.0 µM,38%
same,growth inhibition,[3]; at 100.0 µM,95% (active)
same,growth inhibition,[4]; at 1.2 µM,20%
same,growth inhibition,[4]; at 3.7 µM,-1%
same,growth inhibition,[4]; at 11.0 µM,5%
same,growth inhibition,[4]; at 33.0 µM,89% (active)
same,growth inhibition,[4]; at 100.0 µM,100% (active)
same,growth inhibition,[5]; at 1.2 µM,16%
same,growth inhibition,[5]; at 3.7 µM,14%
same,growth inhibition,[5]; [17],71% (active)
same,growth inhibition,[5]; at 11.0 µM,21%
same,growth inhibition,[5]; at 33.0 µM,84% (active)
same,growth inhibition,[5]; [18],99% (active)
same,growth inhibition,[5]; at 50.0 µM,81.2% (active)
same,growth inhibition,[5]; at 100.0 µM,97% (active)
same,growth inhibition,[6]; at 1.2 µM,-19%
same,growth inhibition,[6]; at 3.7 µM,-19%
same,growth inhibition,[6]; [17],89% (active)
same,growth inhibition,[6]; at 11.0 µM,-1%
same,growth inhibition,[6]; at 33.0 µM,92% (active)
same,growth inhibition,[6]; [18],99% (active)
same,growth inhibition,[6]; at 50.0 µM,86.8% (active)
same,growth inhibition,[6]; at 100.0 µM,99% (active)
same,growth inhibition,[7]; at 1.2 µM,-23%
same,growth inhibition,[7]; at 3.7 µM,-16%
same,growth inhibition,[7]; at 11.0 µM,-7%
same,growth inhibition,[7]; at 33.0 µM,84% (active)
same,growth inhibition,[7]; at 100.0 µM,98% (active)
same,growth inhibition,[8]; [17],3%
same,growth inhibition,[8]; [18],97% (active)
same,growth inhibition,[8]; at 50.0 µM,84.5% (active)
same,growth inhibition,[9]; at 1.2 µM,25%
same,growth inhibition,[9]; at 3.7 µM,10%
same,growth inhibition,[9]; at 11.0 µM,18%
same,growth inhibition,[9]; at 33.0 µM,87% (active)
same,growth inhibition,[9]; at 100.0 µM,97% (active)
same,growth inhibition,[10]; [17],68%
same,growth inhibition,[10]; [18],98% (active)
same,growth inhibition,[10]; at 50.0 µM,80.8% (active)
same,growth inhibition,[11]; at 1.2 µM,-17%
same,growth inhibition,[11]; at 3.7 µM,15%
same,growth inhibition,[11]; [17],-15%
same,growth inhibition,[11]; at 11.0 µM,3%
same,growth inhibition,[11]; at 33.0 µM,91% (active)
same,growth inhibition,[11]; [18],97% (active)
same,growth inhibition,[11]; at 50.0 µM,81.7% (active)
same,growth inhibition,[11]; at 100.0 µM,99% (active)
same,growth inhibition,[12]; at 1.2 µM,-17%
same,growth inhibition,[12]; at 3.7 µM,-15%
same,growth inhibition,[12]; at 11.0 µM,-21%
same,growth inhibition,[12]; at 33.0 µM,78% (active)
same,growth inhibition,[12]; at 100.0 µM,98% (active)
same,growth inhibition,[13]; at 1.2 µM,11%
same,growth inhibition,[13]; at 3.7 µM,5%
same,growth inhibition,[13]; at 11.0 µM,14%
same,growth inhibition,[13]; at 33.0 µM,84% (active)
same,growth inhibition,[13]; at 100.0 µM,98% (active)
same,growth inhibition,[14]; [17],62%
same,growth inhibition,[14]; [18],99% (active)
same,growth inhibition,[14]; at 50.0 µM,76.2% (active)
same,growth inhibition,[15]; at 1.2 µM,4%
same,growth inhibition,[15]; at 3.7 µM,4%
same,growth inhibition,[15]; at 11.0 µM,32%
same,growth inhibition,[15]; at 33.0 µM,90% (active)
same,growth inhibition,[15]; at 100.0 µM,98% (active)
C[CH2][Sn]([CH2]C)([O]S(C)(=O)=O)[O]S(C)(=O)=O,growth inhibition,[1]; at 1.2 µM,-24%
same,growth inhibition,[1]; at 3.7 µM,-17%
same,growth inhibition,[1]; at 11.0 µM,-24%
same,growth inhibition,[1]; at 33.0 µM,-10%
same,growth inhibition,[1]; at 100.0 µM,11%
same,growth inhibition,[2]; at 1.2 µM,-27%
same,growth inhibition,[2]; at 3.7 µM,-9%
same,growth inhibition,[2]; at 11.0 µM,-15%
same,growth inhibition,[2]; at 33.0 µM,-12%
same,growth inhibition,[2]; at 100.0 µM,-2%
same,growth inhibition,[3]; at 1.2 µM,-28%
same,growth inhibition,[3]; at 3.7 µM,-30%
same,growth inhibition,[3]; at 11.0 µM,-25%
same,growth inhibition,[3]; at 33.0 µM,-14%
same,growth inhibition,[3]; at 100.0 µM,-19%
same,growth inhibition,[4]; at 1.2 µM,0%
same,growth inhibition,[4]; at 3.7 µM,0%
same,growth inhibition,[4]; at 11.0 µM,-11%
same,growth inhibition,[4]; at 33.0 µM,-7%
same,growth inhibition,[4]; at 100.0 µM,37%
same,growth inhibition,[5]; at 1.2 µM,-21%
same,growth inhibition,[5]; at 3.7 µM,-6%
same,growth inhibition,[5]; [17],18%
same,growth inhibition,[5]; at 11.0 µM,-15%
same,growth inhibition,[5]; at 33.0 µM,-20%
same,growth inhibition,[5]; [18],57%
same,growth inhibition,[5]; at 50.0 µM,76.2% (active)
same,growth inhibition,[5]; at 100.0 µM,6%
same,growth inhibition,[6]; at 1.2 µM,-15%
same,growth inhibition,[6]; at 3.7 µM,-4%
same,growth inhibition,[6]; [17],13%
same,growth inhibition,[6]; at 11.0 µM,-9%
same,growth inhibition,[6]; at 33.0 µM,-4%
same,growth inhibition,[6]; [18],58%
same,growth inhibition,[6]; at 50.0 µM,85.3% (active)
same,growth inhibition,[6]; at 100.0 µM,16%
same,growth inhibition,[7]; at 1.2 µM,-21%
same,growth inhibition,[7]; at 3.7 µM,-18%
same,growth inhibition,[7]; at 11.0 µM,-17%
same,growth inhibition,[7]; at 33.0 µM,-10%
same,growth inhibition,[7]; at 100.0 µM,-9%
same,growth inhibition,[8]; [17],14%
same,growth inhibition,[8]; [18],58%
same,growth inhibition,[8]; at 50.0 µM,50%
same,growth inhibition,[9]; at 1.2 µM,-78%
same,growth inhibition,[9]; at 3.7 µM,-94%
same,growth inhibition,[9]; at 11.0 µM,-65%
same,growth inhibition,[9]; at 33.0 µM,-103%
same,growth inhibition,[9]; at 100.0 µM,-62%
same,growth inhibition,[10]; [17],6%
same,growth inhibition,[10]; [18],18%
same,growth inhibition,[10]; at 50.0 µM,46.2%
same,growth inhibition,[11]; at 1.2 µM,-28%
same,growth inhibition,[11]; at 3.7 µM,-25%
same,growth inhibition,[11]; [17],36%
same,growth inhibition,[11]; at 11.0 µM,-17%
same,growth inhibition,[11]; at 33.0 µM,-27%
same,growth inhibition,[11]; [18],50%
same,growth inhibition,[11]; at 50.0 µM,45.5%
same,growth inhibition,[11]; at 100.0 µM,24%
same,growth inhibition,[12]; at 1.2 µM,-56%
same,growth inhibition,[12]; at 3.7 µM,-44%
same,growth inhibition,[12]; at 11.0 µM,-46%
same,growth inhibition,[12]; at 33.0 µM,3%
same,growth inhibition,[12]; at 100.0 µM,55%
same,growth inhibition,[16]; at 1.2 µM,-51%
same,growth inhibition,[16]; at 3.7 µM,-29%
same,growth inhibition,[16]; at 11.0 µM,-33%
same,growth inhibition,[16]; at 33.0 µM,-37%
same,growth inhibition,[16]; at 100.0 µM,0%
same,growth inhibition,[13]; at 1.2 µM,-27%
same,growth inhibition,[13]; at 3.7 µM,-16%
same,growth inhibition,[13]; at 11.0 µM,-22%
same,growth inhibition,[13]; at 33.0 µM,-7%
same,growth inhibition,[13]; at 100.0 µM,15%
same,growth inhibition,[14]; [17],33%
same,growth inhibition,[14]; [18],80% (active)
same,growth inhibition,[14]; at 50.0 µM,56.6%
same,growth inhibition,[15]; at 1.2 µM,-28%
same,growth inhibition,[15]; at 3.7 µM,-19%
same,growth inhibition,[15]; at 11.0 µM,-13%
same,growth inhibition,[15]; at 33.0 µM,-15%
same,growth inhibition,[15]; at 100.0 µM,25%
